# The source made the active and inactive calls. The calls were made as follows: active = hit-call score of the fitted dose curve at least 0.9, where 1 is the maximum; inactive = score below 0.9.
# How the values were obtained:
# [1] = ATG_GRE_CIS: Attagene CIS-FACTORIAL HepG2 Assay for human Glucocorticoid Response Elements (GRE) (AID 2282947); details: HepG2 GRE cis-reporter, Attagene multiplex mRNA; actives raise or lower the signal
# Method in brief: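 Assay uses human hepatoma HepG2 cells transfected with cis-promoter reporter units, exposed 24 h. mRNA from reporters detected by RT-PCR plus capillary electrophoresis; DMSO serves as negative control and baseline.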
# [2] = ATG_ISRE_CIS: Attagene CIS-FACTORIAL HepG2 Assay for human Interferon Regulatory Factor 1 (IRF1) binding to an Interferon-Stimulated Response Element (ISRE) (AID 2282948); details: HepG2 ISRE cis-reporter (Attagene), mRNA transcription readout; actives raise or lower the signal
# Method in brief: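 Quantitation relies on labelled RT-PCR fragments separated by capillary electrophoresis. Human HepG2 cells bearing cis-promoter reporter constructs were treated 24 h; DMSO served as baseline for bidirectional fitting.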
# [3] = ATG_M_32_CIS: Attagene CIS-FACTORIAL HepG2 Assay for M32 Transcription Factor (Internal Marker) (AID 2282949); details: HepG2 Attagene cis-factorial M32 reporter, mRNA; actives raise or lower the signal;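 also: background control marker of the multiplexed CIS panel rather than a real target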
# Method in brief: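 Internal background marker read-out: RT-PCR/capillary electrophoresis fluorescence of reporter transcripts from transiently transfected HepG2 cells after 24 h chemical exposure. Activity fitted bidirectionally relative to DMSO negative control.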
# [4] = ATG_M_06_CIS: Attagene CIS-FACTORIAL HepG2 Assay for M06 Transcription Factor (Internal Marker) (AID 2282950); details: HepG2 Attagene CIS-FACTORIAL M06 internal marker reporter; actives raise or lower the signal
# Method in brief: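 Measured 24 h post-dosing in transiently transfected HepG2 cells, this internal-marker endpoint reports reporter mRNA via RT-PCR with fluorescent primer extension and capillary electrophoresis. DMSO served as negative control and baseline for bidirectional fitting.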
# [5] = molecular target: Hypoxia-inducible factor 1-alpha (Homo sapiens) (UniProt Q16665); experiment: ATG_HIF1a_CIS: Attagene CIS-FACTORIAL HepG2 Assay for human Hypoxia Inducible Factor 1 (HIF1A) (AID 2282951); details: HepG2 Attagene cis-factorial HIF1a reporter transcription; actives raise or lower the signal
# Chain of Hypoxia-inducible factor 1-alpha (Homo sapiens) (Q16665 whole entry, looked up): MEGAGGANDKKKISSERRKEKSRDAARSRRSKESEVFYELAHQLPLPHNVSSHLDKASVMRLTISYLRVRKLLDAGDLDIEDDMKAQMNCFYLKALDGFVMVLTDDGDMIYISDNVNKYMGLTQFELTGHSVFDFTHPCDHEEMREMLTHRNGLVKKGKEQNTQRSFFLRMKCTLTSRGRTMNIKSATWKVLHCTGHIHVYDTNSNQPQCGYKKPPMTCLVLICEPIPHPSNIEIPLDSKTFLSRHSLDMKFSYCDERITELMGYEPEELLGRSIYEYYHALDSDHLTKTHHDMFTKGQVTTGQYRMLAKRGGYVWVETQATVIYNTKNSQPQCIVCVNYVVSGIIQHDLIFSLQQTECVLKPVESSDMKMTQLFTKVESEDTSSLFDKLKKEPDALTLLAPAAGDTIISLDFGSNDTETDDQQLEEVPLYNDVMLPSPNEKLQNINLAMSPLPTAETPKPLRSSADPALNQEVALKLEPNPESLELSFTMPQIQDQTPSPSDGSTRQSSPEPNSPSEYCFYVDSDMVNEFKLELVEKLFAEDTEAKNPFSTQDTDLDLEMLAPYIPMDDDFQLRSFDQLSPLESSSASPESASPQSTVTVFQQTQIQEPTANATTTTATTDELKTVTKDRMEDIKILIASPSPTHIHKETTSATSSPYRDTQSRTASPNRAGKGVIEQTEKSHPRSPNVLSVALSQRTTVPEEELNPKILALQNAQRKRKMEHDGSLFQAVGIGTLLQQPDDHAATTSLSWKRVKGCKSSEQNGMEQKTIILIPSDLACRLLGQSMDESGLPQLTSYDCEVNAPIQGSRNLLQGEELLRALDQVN
# Method in brief: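 In this multiplexed cell assay, HepG2 cells bearing transfected cis reporters are dosed for 24 h and reporter mRNA is read by RT-PCR plus capillary electrophoresis; signal increases and decreases are both scored against DMSO.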
# [6] = molecular target: Hepatocyte nuclear factor 6 (Homo sapiens) (UniProt Q9UBC0); experiment: ATG_HNF6_CIS: Attagene CIS-FACTORIAL HepG2 Assay for human Hepatocyte Nuclear Factor 6 (HNF6) (AID 2282952); details: HepG2 Attagene cis-factorial HNF6 reporter transcription; actives raise or lower the signal
# Chain of Hepatocyte nuclear factor 6 (Homo sapiens) (Q9UBC0 whole entry, looked up, the tested form may be a part): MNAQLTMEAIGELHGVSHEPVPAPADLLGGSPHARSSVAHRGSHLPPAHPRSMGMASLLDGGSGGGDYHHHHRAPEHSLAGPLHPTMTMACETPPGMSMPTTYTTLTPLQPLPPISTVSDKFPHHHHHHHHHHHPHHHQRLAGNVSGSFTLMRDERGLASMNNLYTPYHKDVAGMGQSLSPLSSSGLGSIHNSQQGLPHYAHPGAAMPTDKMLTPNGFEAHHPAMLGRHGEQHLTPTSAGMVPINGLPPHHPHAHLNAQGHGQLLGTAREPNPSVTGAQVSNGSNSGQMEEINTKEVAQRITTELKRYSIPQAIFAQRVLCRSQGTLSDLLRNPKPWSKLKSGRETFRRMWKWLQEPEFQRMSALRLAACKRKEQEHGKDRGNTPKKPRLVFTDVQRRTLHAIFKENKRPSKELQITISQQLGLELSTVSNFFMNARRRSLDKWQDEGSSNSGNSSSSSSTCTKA
# Method in brief: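 HepG2 cells transiently transfected with cis-element-driven multiplexed reporter units measuring endogenous transcription factor activity. After 24 h exposure, reporter mRNA quantified by RT-PCR, FAM-labelled fragments and capillary electrophoresis; bidirectional fitting versus DMSO.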
# [7] = molecular target: Paired box protein Pax-6 (Homo sapiens) (UniProt P26367); experiment: ATG_Pax6_CIS: Attagene CIS-FACTORIAL HepG2 Assay for human Paired Box 6 (PAX6) (AID 2282956); details: HepG2 CIS-FACTORIAL PAX6 reporter transcription, RNA readout; actives raise or lower the signal
# Chain of Paired box protein Pax-6 (Homo sapiens) (P26367 whole entry, looked up): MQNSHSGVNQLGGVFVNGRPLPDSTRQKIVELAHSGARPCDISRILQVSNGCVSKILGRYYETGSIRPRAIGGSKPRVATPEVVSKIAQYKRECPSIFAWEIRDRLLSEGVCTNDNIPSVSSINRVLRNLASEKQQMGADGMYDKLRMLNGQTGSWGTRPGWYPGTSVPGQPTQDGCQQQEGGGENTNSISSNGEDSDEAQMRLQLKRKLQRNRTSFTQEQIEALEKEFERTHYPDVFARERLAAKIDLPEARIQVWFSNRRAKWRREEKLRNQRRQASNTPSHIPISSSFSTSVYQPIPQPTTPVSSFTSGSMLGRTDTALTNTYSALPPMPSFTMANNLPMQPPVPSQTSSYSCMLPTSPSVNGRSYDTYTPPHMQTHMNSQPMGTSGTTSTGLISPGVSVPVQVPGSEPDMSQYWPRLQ
# Method in brief: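 After twenty-four hours of chemical exposure, transfected HepG2 cells are harvested for RNA. Cis-promoter reporter transcripts are amplified, fluorescently labelled and sized by capillary electrophoresis, with gain and loss of signal scored against DMSO.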
# [8] = ATG_PXRE_CIS: Attagene CIS-FACTORIAL HepG2 Assay for human Pregnane X Receptor Element (PXRE) (AID 2282957); details: HepG2 Attagene CIS-FACTORIAL PXRE reporter, mRNA; actives raise or lower the signal
# Method in brief: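 HepG2 cells transiently transfected with cis-element-driven multiplexed reporter units; after 24 h chemical exposure, reporter mRNA measured by RT-PCR, 6-FAM labelling, HpaI digestion and capillary electrophoresis. Bidirectional fitting relative to DMSO.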
# [9] = ATG_PPRE_CIS: Attagene CIS-FACTORIAL HepG2 Assay for human Peroxisome Proliferator-activated Response Element (PPRE) (AID 2282958); details: HepG2 PPRE cis-element reporter, Attagene transcription factor profiling; actives raise or lower the signal
# Method in brief: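 Multiplexed reporter transcription units under cis-regulatory promoters were transfected into HepG2 cells to capture endogenous factor activity. A 24 h incubation preceded RNA isolation and fluorescent RT-PCR fragment analysis.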
# [10] = ATG_RORE_CIS: Attagene CIS-FACTORIAL HepG2 Assay for human RAR-related Orphan Receptor Element (RORE) (AID 2282959); details: HepG2 Attagene cis-factorial RORE reporter, mRNA; actives raise or lower the signal
# Method in brief: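 Fluorescence intensity of reporter-specific cDNA fragments, separated by capillary electrophoresis, gives the signal. Source: HepG2 liver cells transiently transfected with cis-element reporters and exposed 24 h; DMSO-normalized bidirectional fit.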
# [11] = ATG_Sox_CIS: Attagene CIS-FACTORIAL HepG2 Assay for human SRY-box transcription factor (SOX) (AID 2282960); details: HepG2 Attagene cis-factorial SOX reporter, mRNA; actives raise or lower the signal
# Method in brief: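 After 24 h of chemical treatment, transfected HepG2 reporter cells are lysed for total RNA. Transcript levels come from RT-PCR with labelled primer extension and capillary electrophoresis, analysed bidirectionally versus DMSO.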
# [12] = molecular target: Transcription factor Sp1 (Homo sapiens) (UniProt P08047); experiment: ATG_Sp1_CIS: Attagene CIS-FACTORIAL HepG2 Assay for human Specificity Protein 1 (Sp1) (AID 2282961); details: HepG2 Sp1 cis-reporter transcription, actives raise or lower the signal
# Chain of Transcription factor Sp1 (Homo sapiens) (P08047 whole entry, looked up): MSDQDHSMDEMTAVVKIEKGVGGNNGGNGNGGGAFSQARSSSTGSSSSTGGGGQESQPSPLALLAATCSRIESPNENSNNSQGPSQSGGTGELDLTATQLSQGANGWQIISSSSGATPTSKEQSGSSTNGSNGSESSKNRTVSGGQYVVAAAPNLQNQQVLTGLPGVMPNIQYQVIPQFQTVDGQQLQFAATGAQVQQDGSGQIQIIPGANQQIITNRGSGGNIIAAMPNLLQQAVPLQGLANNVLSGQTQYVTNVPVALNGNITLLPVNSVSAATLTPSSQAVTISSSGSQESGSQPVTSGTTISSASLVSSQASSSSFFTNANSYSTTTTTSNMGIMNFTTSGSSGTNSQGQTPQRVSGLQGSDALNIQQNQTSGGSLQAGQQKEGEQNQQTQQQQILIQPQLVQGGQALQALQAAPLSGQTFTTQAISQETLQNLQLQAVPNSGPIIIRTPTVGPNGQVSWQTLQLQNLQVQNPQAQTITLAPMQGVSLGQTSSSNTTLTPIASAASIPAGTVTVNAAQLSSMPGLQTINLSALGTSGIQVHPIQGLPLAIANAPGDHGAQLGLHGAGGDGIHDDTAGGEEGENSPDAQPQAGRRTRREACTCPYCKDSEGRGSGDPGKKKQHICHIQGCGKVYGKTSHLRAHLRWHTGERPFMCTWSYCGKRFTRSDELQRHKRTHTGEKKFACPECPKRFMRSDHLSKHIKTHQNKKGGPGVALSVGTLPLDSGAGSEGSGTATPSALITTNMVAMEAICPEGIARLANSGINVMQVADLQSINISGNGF
# Method in brief: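 Sp1-driven reporter mRNA, read as capillary electrophoresis fluorescence after RT-PCR, in transiently transfected HepG2 cells dosed for 24 h; signal change in either direction relative to DMSO.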
# [13] = ATG_SREBP_CIS: Attagene CIS-FACTORIAL HepG2 Assay for human Sterol Regulatory Element Binding (SREBP) (AID 2282962); details: HepG2 Attagene cis-factorial SREBP reporter, mRNA; actives raise or lower the signal
# Method in brief: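 Twenty-four hours after chemical dosing of transfected HepG2 cultures, reporter RNA was converted to cDNA, amplified, end-labelled with 6-FAM and resolved by capillary electrophoresis. Responses were fitted relative to DMSO.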
# [14] = molecular target: Signal transducer and activator of transcription 3 (Homo sapiens) (UniProt P40763); experiment: ATG_STAT3_CIS: Attagene CIS-FACTORIAL HepG2 Assay for human Signal Transducer and Activator of Transcription 3 (STAT3) (AID 2282963); details: HepG2, Attagene cis-factorial STAT3 reporter transcription; actives raise or lower the signal
# Chain of Signal transducer and activator of transcription 3 (Homo sapiens) (P40763 whole entry, looked up): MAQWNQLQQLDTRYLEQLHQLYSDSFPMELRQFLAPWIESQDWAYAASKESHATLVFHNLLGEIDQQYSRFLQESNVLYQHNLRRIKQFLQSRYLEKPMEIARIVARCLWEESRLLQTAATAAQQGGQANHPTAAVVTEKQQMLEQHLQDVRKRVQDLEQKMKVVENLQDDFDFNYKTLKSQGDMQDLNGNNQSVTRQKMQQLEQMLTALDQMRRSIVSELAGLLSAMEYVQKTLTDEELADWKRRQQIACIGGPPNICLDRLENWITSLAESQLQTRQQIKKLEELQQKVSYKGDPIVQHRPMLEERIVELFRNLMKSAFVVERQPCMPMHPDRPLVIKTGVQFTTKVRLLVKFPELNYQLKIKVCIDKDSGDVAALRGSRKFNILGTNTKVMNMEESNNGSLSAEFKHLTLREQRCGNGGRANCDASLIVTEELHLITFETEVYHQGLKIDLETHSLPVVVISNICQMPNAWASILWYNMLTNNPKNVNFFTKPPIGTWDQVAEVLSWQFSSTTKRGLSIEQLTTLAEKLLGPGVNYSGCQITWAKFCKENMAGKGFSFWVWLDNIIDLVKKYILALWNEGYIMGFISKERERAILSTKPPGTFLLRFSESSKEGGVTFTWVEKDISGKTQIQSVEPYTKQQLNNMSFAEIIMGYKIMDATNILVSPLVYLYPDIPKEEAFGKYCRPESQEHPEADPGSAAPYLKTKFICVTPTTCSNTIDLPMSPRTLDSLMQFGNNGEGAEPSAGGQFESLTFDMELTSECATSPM
# Method in brief: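 After a 24 h compound incubation, total RNA from MRTU-transfected HepG2 cells was converted to cDNA and reporter sequences PCR-amplified, labelled and profiled by capillary electrophoresis. Gain and loss of signal were referenced to DMSO.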
# [15] = ATG_TA_CIS: Attagene CIS-FACTORIAL HepG2 Assay for human TA Basal Promoter (AID 2282964); details: HepG2 Attagene CIS-factorial TA basal promoter reporter; actives raise or lower the signal
# Method in brief: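 Cis-factorial format in HepG2: reporters report endogenous factors, not chimeric Gal4 fusions. After 24 h treatment, reporter transcripts were measured by RT-PCR-capillary electrophoresis fluorescence, analysed bidirectionally versus DMSO.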
# [16] = ATG_TCF_b_cat_CIS: Attagene CIS-FACTORIAL HepG2 Assay for human T-Cell-Factor with beta-catenin (TCF/b-cat) (AID 2282965); details: HepG2 TCF/beta-catenin cis-reporter transcription, actives raise or lower the signal
# Method in brief: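 Measured: reporter mRNA in HepG2 transiently transfected with cis-promoter reporter units, 24 h after chemical addition. Fitting was bidirectional, DMSO as negative control.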
# [17] = ATG_MRE_CIS: Attagene CIS-FACTORIAL HepG2 Assay for human Metal Responsive Element (MRE) (AID 2282954); details: HepG2 MRE cis-reporter transcription, Attagene multiplex; actives raise or lower the signal
# Method in brief: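 After a 24 h chemical exposure, transiently transfected HepG2 cells yield RNA whose reporter sequences are amplified, FAM-labelled and sized by capillary electrophoresis. Curves are fitted bidirectionally relative to DMSO.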
# [18] = molecular target: Heat shock factor protein 1 (Homo sapiens) (UniProt Q00613); experiment: ATG_HSE_CIS: Attagene CIS-FACTORIAL HepG2 Assay for human Heat Shock Transcription Factor 1 (HSE) (AID 2282953); details: HepG2 HSE cis-reporter, Attagene RNA transcription; actives raise or lower the signal
# Chain of Heat shock factor protein 1 (Homo sapiens) (Q00613 whole entry, looked up): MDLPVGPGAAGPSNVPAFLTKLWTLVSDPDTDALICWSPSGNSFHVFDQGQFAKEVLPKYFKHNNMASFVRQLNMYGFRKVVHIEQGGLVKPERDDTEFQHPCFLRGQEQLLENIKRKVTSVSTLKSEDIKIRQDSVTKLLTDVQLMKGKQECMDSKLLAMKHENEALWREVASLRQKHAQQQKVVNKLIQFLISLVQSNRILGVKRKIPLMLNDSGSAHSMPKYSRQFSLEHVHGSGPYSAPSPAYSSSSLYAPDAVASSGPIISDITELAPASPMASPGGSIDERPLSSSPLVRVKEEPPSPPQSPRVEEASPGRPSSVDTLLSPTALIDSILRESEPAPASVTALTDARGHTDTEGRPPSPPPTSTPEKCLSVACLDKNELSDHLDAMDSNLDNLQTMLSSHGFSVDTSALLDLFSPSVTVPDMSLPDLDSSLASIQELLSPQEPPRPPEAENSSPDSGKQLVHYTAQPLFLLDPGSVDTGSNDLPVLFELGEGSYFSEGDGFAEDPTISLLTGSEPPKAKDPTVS
# Method in brief: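 Reporter mRNA induction in HepG2 is measured 24 h after dosing, using transiently transfected multiplexed cis-regulated reporter units. Signal comes from capillary electrophoresis of labelled RT-PCR products, with DMSO as negative control.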
# [19] = ATG_PBREM_CIS: Attagene CIS-FACTORIAL HepG2 Assay for human Phenobarbital-responsive Enhancer Module (PBREM) (AID 2282955); details: HepG2 PBREM cis-reporter, Attagene multiplexed transcription; actives raise or lower the signal
# Method in brief: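 After a 24 h incubation with test chemical, transfected HepG2 cells yield total RNA; reporter-specific RT-PCR products are fluorescently labelled, HpaI-digested and resolved by capillary electrophoresis against ROX size standards.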
smiles,measurement,setting,value
COc1ccc(-n2nc(C(F)F)cc2-c2ccc(S(C)=O)cc2)cc1 (stereo unspecified),outcome,[1],inactive
same,outcome,[2],inactive
same,outcome,[3],inactive
same,outcome,[4],inactive
same,outcome,[5],inactive
same,outcome,[6],inactive
same,outcome,[7],inactive
same,AC50,[8],26.6 µM (active)
same,outcome,[9],inactive
same,outcome,[10],inactive
same,outcome,[11],inactive
same,outcome,[12],inactive
same,AC50,[13],126 µM (active)
same,outcome,[14],inactive
same,outcome,[15],inactive
same,outcome,[16],inactive
CC1=CC(=O)CC(C)(C)C1,outcome,[1],inactive
same,outcome,[2],inactive
same,outcome,[3],inactive
same,outcome,[4],inactive
same,outcome,[5],inactive
same,outcome,[6],inactive
same,outcome,[17],inactive
same,outcome,[7],inactive
same,AC50,[8],50 µM (active)
same,outcome,[9],inactive
same,outcome,[10],inactive
same,outcome,[11],inactive
same,outcome,[12],inactive
same,outcome,[13],inactive
same,outcome,[14],inactive
same,outcome,[15],inactive
same,outcome,[16],inactive
CC(=O)c1ccc2c(c1)[C@H](NC(=O)c1ccc(F)cc1)[C@@H](O)C(C)(C)O2,outcome,[1],inactive
same,outcome,[2],inactive
same,outcome,[3],inactive
same,outcome,[4],inactive
same,outcome,[5],inactive
same,outcome,[6],inactive
same,outcome,[18],inactive
same,outcome,[19],inactive
same,outcome,[7],inactive
same,AC50,[8],12.4 µM (active)
same,AC50,[9],1.87 µM (active)
same,outcome,[10],inactive
same,outcome,[12],inactive
same,outcome,[13],inactive
same,outcome,[14],inactive
same,outcome,[15],inactive
same,outcome,[16],inactive
O=C(O)c1cccc(N(Cc2cccnc2)c2ccc(OC(F)F)c(OC(F)F)c2)c1,outcome,[2],inactive
same,outcome,[3],inactive
same,outcome,[4],inactive
same,outcome,[5],inactive
same,outcome,[6],inactive
same,outcome,[18],inactive
same,outcome,[17],inactive
same,outcome,[19],inactive
same,outcome,[7],inactive
same,AC50,[8],26.2 µM (active)
same,AC50,[9],25.1 µM (active)
same,outcome,[10],inactive
same,outcome,[11],inactive
same,outcome,[12],inactive
same,outcome,[13],inactive
same,outcome,[14],inactive
same,outcome,[15],inactive
same,AC50,[16],100 µM (active)
CC[C@H]1OC(=O)[C@H](C)[C@@H](O[C@H]2C[C@@](C)(OC)[C@@H](O)[C@H](C)O2)[C@H](C)[C@@H](O[C@@H]2O[C@H](C)C[C@H](N(C)C)[C@H]2O)[C@](C)(O)C[C@@H](C)C(=O)[C@H](C)[C@@H](O)[C@]1(C)O,outcome,[2],inactive
same,outcome,[3],inactive
same,outcome,[4],inactive
same,outcome,[6],inactive
same,outcome,[18],inactive
same,outcome,[17],inactive
same,outcome,[19],inactive
same,outcome,[7],inactive
same,outcome,[8],inactive
same,outcome,[10],inactive
same,outcome,[12],inactive
same,outcome,[13],inactive
same,outcome,[14],inactive
same,outcome,[15],inactive
same,outcome,[16],inactive
O=C(O)c1cc(N=Nc2ccc(S(=O)(=O)Nc3ccccn3)cc2)ccc1O,outcome,[1],inactive
same,outcome,[2],inactive
same,outcome,[3],inactive
same,outcome,[4],inactive
same,outcome,[6],inactive
same,outcome,[18],inactive
same,outcome,[17],inactive
same,outcome,[7],inactive
same,outcome,[8],inactive
same,outcome,[9],inactive
same,outcome,[10],inactive
same,outcome,[12],inactive
same,outcome,[13],inactive
same,outcome,[14],inactive
same,outcome,[15],inactive
same,outcome,[16],inactive
Nc1nc2ncc(CNc3ccc(C(=O)N[C@@H](CCC(=O)O)C(=O)O)cc3)nc2c(=O)[nH]1,outcome,[1],inactive
same,outcome,[2],inactive
same,outcome,[3],inactive
same,outcome,[4],inactive
same,outcome,[6],inactive
same,outcome,[18],inactive
same,outcome,[19],inactive
same,outcome,[7],inactive
same,outcome,[8],inactive
same,outcome,[9],inactive
same,outcome,[10],inactive
same,outcome,[12],inactive
same,outcome,[13],inactive
same,outcome,[14],inactive
same,outcome,[15],inactive
same,outcome,[16],inactive
COC(=O)c1ccccc1O,outcome,[2],inactive
same,outcome,[3],inactive
same,outcome,[4],inactive
same,outcome,[5],inactive
same,outcome,[6],inactive
same,outcome,[17],inactive
same,outcome,[7],inactive
same,outcome,[8],inactive
same,outcome,[10],inactive
same,outcome,[12],inactive
same,outcome,[13],inactive
same,outcome,[14],inactive
same,outcome,[15],inactive
same,outcome,[16],inactive
O=C(NS(=O)(=O)/C=C/c1ccccc1)c1ccc(F)cc1Cl,outcome,[2],inactive
same,outcome,[3],inactive
same,outcome,[4],inactive
same,outcome,[5],inactive
same,outcome,[6],inactive
same,outcome,[18],inactive
same,outcome,[17],inactive
same,outcome,[19],inactive
same,outcome,[7],inactive
same,AC50,[8],34.9 µM (active)
same,outcome,[9],inactive
same,outcome,[10],inactive
same,outcome,[12],inactive
same,outcome,[13],inactive
same,outcome,[14],inactive
same,outcome,[15],inactive
same,outcome,[16],inactive

# Reference: PubChem BioAssay (EPA / NIEHS)
